{
  "source": "PubChem BioAssay (EPA / NIEHS)",
  "note": "Records with an inconclusive call do not appear. The source made the active and inactive calls. The calls were made as follows: active = hit-call score of the fitted dose curve at least 0.9, where 1 is the maximum; inconclusive = response in the unintended direction; inactive = score below 0.9.",
  "data": [
    {"read-out": "Glyceraldehyde-3-phosphate dehydrogenase (Homo sapiens) (UniProt P04406)", "assay": "CLD_GAPDH_48hr: CellzDirect (CLD) Gene Expression Assay for Baseline Control (Glyceraldehyde 3-phosphate dehydrogenase) at 48 hours (AID 2283706);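 also: active means higher GAPDH mRNA than DMSO vehicle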", "protocol": "CLD_48hr is a cell-based, multiplexed-readout assay that uses hepatocyte, a human liver primary cell, with measurements taken at 48 hours after chemical dosing in a 96-well plate.CLD_GAPDH_48hr is one of 16 assay component(s) measured or calculated from the CLD_48hr assay. It is designed to make measurements of mRNA induction, a form of inducible reporter, as detected with chemiluminescence signals by Quantitative Nuclease Protection Assay (qNPA) technology.Data from the assay component CLD_GAPDH_48hr was analyzed at the endpoint, CLD_GAPDH_48hr, in the positive analysis fitting direction relative to DMSO as the negative control and baseline of activity. Using a type of inducible reporter, gain-of-signal activity can be used to understand changes in the reporter gene as they relate to the gene GAPDH. Furthermore, this assay endpoint can be referred to as a secondary readout, because this assay has produced multiple assay endpoints where this one serves a background control function. To generalize the intended target to other relatable targets, this assay endpoint is annotated to the background measurement intended target family, where subfamily is baseline control.\nHuman hepatocyte cultures were treated daily for two consecutive days with fresh dosing solutions containing appropriate concentrations of the 320 ToxCast chemicals (chemical identities were blinded to CellzDirect and other ToxCast collaborators), vehicle control (0.2% DMSO), and positive control inducers as summarized in Table 1. Due to the large number of treatment groups and chemicals examined, the ToxCast chemicals were divided into two groups (spanning two independent cultures of hepatocytes from separate donor preparations (Hu778: ToxCast plates 1 and 2; Hu776: ToxCast plates 3 and 4). Each preparation of human hepatocyte cultures was treated with respective vehicle control, medium only control, set of six positive controls/reference chemicals for the five hepatic receptor pathways, and a subset of eight of the ToxCast chemicals (indoxacarb, pyrithiobac-sodium, norflurazon, cyhalofop-butyl, methomyl, thiram, acetochlor, and propiconazole). These replicate data, coupled with internal replicates designed within the blinded ToxCast chemical library, provided additional data to evaluate interindividual differences between hepatocyte preparations and their potential impact on chemical profiles.Cell morphology and integrity were evaluated using phase-contrast microscopy as an indicator of hepatocyte cell health (Tyson & Green, 1987). Cultures for each treatment group (i.e., media, vehicle [0.2% DMSO], positive control inducers [multiple concentrations], and the ToxCast chemicals [multiple concentrations]) were observed and cell morphology was assessed relative to vehicle control cultures at each harvest time point (0, 6, 24, or 48 h). […] Images were evaluated at the conclusion of the study to assess changes in cell integrity and account for the effects of chemical exposure on uncharacteristic changes in concentration-dependent gene expression profiles. The results from these determinations of apparent cytotoxicity were annotated (yes/no) alongside the corresponding qNPA data for reference.At the conclusion of each treatment period, hepatocyte cultures (96-well) were washed with 1 volume of HBSS, lysed by addition of 25 ul ArrayPlate lysis buffer (HTG, Tucson, AZ), and 70 ul/well of Denaturation Oil, denatured by incubation at 95C for 10 min, and frozen at approximately -70C until analysis by nuclease protection assay (qNPA) (Roberts et al., 2007). For qNPA analysis, cell lysates were thawed at 50C for approximately 30 min, qNPA probes were added, and samples were incubated at 95C for 10 min to begin the detection process by denaturing the target RNA, dissociating the duplexes and secondary structure hybridization. At the conclusion of the hybridization period, S1 nuclease reagent was added to each sample to digest all nonprotected nucleotides at 50C for 60-90 min. […]", "values": [
      {"smiles": "CNC(=O)Oc1cccc(N=CN(C)C)c1", "outcome": "inactive"},
      {"smiles": "COC(=O)c1ccccc1CS(=O)(=O)NC(=O)Nc1nc(OC)cc(OC)n1", "outcome": "inactive"},
      {"smiles": "O=C(NC(=O)c1c(F)cccc1F)Nc1ccc(OC(F)(F)C(F)OC(F)(F)F)c(Cl)c1", "note": "(centres undefined)", "outcome": "inactive"},
      {"smiles": "CCCN(CCOc1c(Cl)cc(Cl)cc1Cl)C(=O)n1ccnc1", "outcome": "inactive"},
      {"smiles": "CCOc1nc(NC)nc(NC(=O)NS(=O)(=O)c2ccccc2C(=O)OC)n1", "outcome": "inactive"},
      {"smiles": "CC(C)N(C(=O)COc1nnc(C(F)(F)F)s1)c1ccc(F)cc1", "outcome": "inactive"},
      {"smiles": "CC[C@H](C)[C@H]1O[C@]2(C=C[C@@H]1C)C[C@@H]1C[C@@H](C/C=C(\\C)[C@@H](O[C@H]3C[C@H](OC)[C@@H](O[C@H]4C[C@H](OC)[C@@H](O)[C@H](C)O4)[C@H](C)O3)[C@@H](C)/C=C/C=C3\\CO[C@@H]4[C@H](O)C(C)=C[C@@H](C(=O)O1)[C@]34O)O2", "note": "(tested in a mixture with another compound)", "outcome": "inactive"},
      {"smiles": "Oc1ccc(Cl)cc1Cc1ccccc1", "outcome": "inactive"},
      {"smiles": "O=C1c2ccccc2C(=O)N1SC(Cl)(Cl)Cl", "outcome": "inactive"},
      {"smiles": "CCS(=O)(=O)c1cccnc1S(=O)(=O)NC(=O)Nc1nc(OC)cc(OC)n1", "outcome": "inactive"},
      {"smiles": "CNC(=O)Oc1ccccc1OC(C)C", "outcome": "inactive"},
      {"smiles": "COC(=O)c1ccccc1S(=O)(=O)NC(=O)N(C)c1nc(C)nc(OC)n1", "outcome": "inactive"},
      {"smiles": "O=S(=O)(O)C(F)(F)C(F)(F)C(F)(F)C(F)(F)C(F)(F)C(F)(F)C(F)(F)C(F)(F)F", "outcome": "inactive"},
      {"smiles": "CCC(C)(C)C(=O)OC1=C(c2ccc(Cl)cc2Cl)C(=O)OC12CCCCC2", "outcome": "inactive"},
      {"smiles": "N#Cc1c(Cl)c(Cl)c(Cl)c(C#N)c1Cl", "outcome": "inactive"},
      {"smiles": "Cc1cc(C)nc(NC(=O)NS(=O)(=O)c2ccccc2C(=O)OC2COC2)n1", "outcome": "inactive"},
      {"smiles": "O=C(O)COc1ccc(Cl)cc1Cl", "outcome": "inactive"},
      {"smiles": "CC(C)OC(=O)Nc1cccc(Cl)c1", "outcome": "inactive"},
      {"smiles": "CNC(=O)/C=C(\\C)OP(=O)(OC)OC", "outcome": "inactive"},
      {"smiles": "O=[N+]([O-])/N=C1\\NCCN1Cc1ccc(Cl)nc1", "outcome": "inactive"},
      {"smiles": "Oc1cc(Cl)ccc1Oc1ccc(Cl)cc1Cl", "outcome": "inactive"},
      {"smiles": "CC1(c2ccc(Oc3ccccc3)cc2)OC(=O)N(Nc2ccccc2)C1=O", "note": "(centres undefined)", "outcome": "inactive"},
      {"smiles": "[2H]C1([2H])[n+]2ccccc2-c2cccc[n+]2C1([2H])[2H]", "outcome": "inactive"},
      {"smiles": "N#CN", "outcome": "inactive"},
      {"smiles": "COC(=O)c1ccccc1S(=O)(=O)NC(=O)Nc1nc(C)nc(OC)n1", "outcome": "inactive"},
      {"smiles": "COP(=O)(OC)OC=C(Cl)Cl", "outcome": "inactive"},
      {"smiles": "O=C(O)C(F)(F)C(F)(F)C(F)(F)C(F)(F)C(F)(F)C(F)(F)C(F)(F)F", "outcome": "inactive"},
      {"smiles": "CN1CSC(=S)N(C)C1", "outcome": "inactive"},
      {"smiles": "COc1cc(OC)nc(NC(=O)NS(=O)(=O)c2cc(NC=O)ccc2C(=O)N(C)C)n1", "outcome": "inactive"}
    ]}
  ]
}
